8 compounds from PubChem BioAssay (NCI) can be followed below.

Molecules are shown by their SMILES. This is part of a sample that, as a whole, favours compounds with a hit. Of some 83,000 tested, about 20% had one in any assay.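 In brief: 96-well plates, 48 h treatment, single concentration, percent growth endpoint.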 Values without a mark were called inactive. Active and inactive are the calls of the source. How the source made its calls: active means growth percent below 10; inactive means the rest.

Some test systems named below: NCI-H23 lung; NCI-H226 lung; NCI-H322M lung; HOP-62 NSCLC; NCI-H460 lung; HOP-92 NSCLC; NCI-H522 lung; 786-0 renal; COLO 205 colon; DU-145 prostate; K-562 leukemia; MALME-3M melanoma; MDA-MB-231 breast; RXF 393 renal; SF-268 CNS; SF-295 CNS; SF-539 CNS; UACC-257 melanoma; M14 melanoma; A549/ATCC NSCLC.
Holding throughout (test): NCI-60 one-dose screen, 48 h (100 = growth as untreated, 0 = no growth, -100 = all killed)
What all share (conditions): 10 µM unless noted

As for `COC[C@@H](C)n1c(C2CCOCC2)nc2c1C1C=C(OC)C(c3c(C)noc3C)=CC1N=C2` (some centres not stated), the growth is 48.5% in the test with NCI-H23 lung; 65.1% in the test on NCI-H226 lung; 40.7% with NCI-H322M lung; 51.5% in the test on HOP-62 NSCLC; 59.4% in the test with NCI-H460 lung; 11.1% in the test with HOP-92 NSCLC. Also, the growth was -1.23% (active) in the test on NCI-H522 lung; 48.6% in the test on 786-0 renal; 31.9% with COLO 205 colon; 65.5% in the test with DU-145 prostate; 33.6% in the test with K-562 leukemia; 41.2% in the test on MALME-3M melanoma. For the same compound, the growth in the test on MDA-MB-231 breast is 25%; in the test on RXF 393 renal it was 55.9%; in the test on SF-268 CNS, 62.4%; in the test on SF-295 CNS, 45.4%; with SF-539 CNS it was 34.5%; in the test on UACC-257 melanoma, 41.4%. Also, the growth with M14 melanoma is 42.4%.

For the compound `NC1(C(=O)N[C@@H](CCO)c2ccc(Cl)cc2)CCN(c2ncnc3[nH]ccc23)CC1`, the growth in the test on NCI-H23 lung was 53%; in the test with NCI-H226 lung, 17.3%; in the test with NCI-H322M lung, 55%; in the test with HOP-62 NSCLC, 33.9%; in the test on NCI-H460 lung it was 24.6%; in the test on HOP-92 NSCLC, -13.2% (active). Moreover, the growth in the test with NCI-H522 lung is 44.2%; in the test on 786-0 renal, 1.31% (active); with COLO 205 colon it was 32.1%; with DU-145 prostate it was 57.2%; in the test on K-562 leukemia, 76.9%; in the test on MALME-3M melanoma it was 9.74% (active). Moreover, the growth in the test on MDA-MB-231 breast is 73.5%; in the test with RXF 393 renal, -42.3% (active); in the test with SF-268 CNS, 60.9%; with SF-295 CNS, -3.48% (active); in the test with SF-539 CNS it was -54.4% (active); in the test on UACC-257 melanoma it was 31.7%. The growth with M14 melanoma was 46.3%.

Take `N[C@@H]1CCCN(c2c(/C=C3\SC(=O)NC3=O)cccc2-c2ccccc2)C1`: the growth is 66% with NCI-H23 lung; 59.1% in the test on NCI-H226 lung; 64.3% with NCI-H322M lung; 1.79% (active) in the test with HOP-62 NSCLC; 75.9% in the test with NCI-H460 lung; 27.9% in the test on HOP-92 NSCLC. The growth was 49.7% in the test with NCI-H522 lung; 82.8% in the test on 786-0 renal; 45.4% in the test on COLO 205 colon; 70.4% with DU-145 prostate; 33.1% in the test with K-562 leukemia; 55.6% with MALME-3M melanoma. The growth was 55.8% in the test on MDA-MB-231 breast; 54.6% in the test with RXF 393 renal; 43% with SF-268 CNS; 5.44% (active) in the test on SF-295 CNS; -24.7% (active) with SF-539 CNS; 44.7% with UACC-257 melanoma. The growth in the test on M14 melanoma was 54.3%.

In the case of `NC(=O)N1N=C(c2ccc(Cl)cc2)CC1c1cn(-c2ccccc2)nc1-c1ccc(Cl)cc1` (configuration not stated), the growth is 56.5% in the test on NCI-H23 lung; 30.1% in the test with NCI-H226 lung; 63.1% in the test with NCI-H322M lung; 37.8% in the test on HOP-62 NSCLC; 41.9% in the test on NCI-H460 lung; 49.7% in the test on HOP-92 NSCLC. The growth is 56.9% in the test with NCI-H522 lung; 41.3% with A549/ATCC NSCLC; -7.43% (active) in the test with 786-0 renal; 81.9% with COLO 205 colon; 77.7% in the test with DU-145 prostate; 78.8% in the test on K-562 leukemia. For the same compound, the growth with MDA-MB-231 breast is 43.4%; in the test with RXF 393 renal, -11.2% (active); in the test on SF-268 CNS, 55.4%; with SF-295 CNS, 40.3%; with SF-539 CNS, 37.8%; in the test with M14 melanoma, 79.8%.

Turning to `Nc1cc2c(cc1Br)-c1c(C(=O)O)cccc1C2O` (configuration not stated), the growth in the test with NCI-H23 lung is 87.2%; in the test on NCI-H226 lung, 100%; in the test on NCI-H322M lung, 107%; in the test on HOP-62 NSCLC it was 95.9%; with NCI-H460 lung, 99.4%; in the test with HOP-92 NSCLC, 125%. For the same compound, the growth was 96.5% with NCI-H522 lung; 91.7% with A549/ATCC NSCLC; 98.8% with 786-0 renal; 96.3% in the test on COLO 205 colon; 110% in the test with DU-145 prostate; 98.2% with MALME-3M melanoma. Moreover, the growth in the test with MDA-MB-231 breast was 98.3%; in the test with SF-268 CNS, 115%; with SF-295 CNS, 118%; with SF-539 CNS it was 98.6%; in the test on M14 melanoma, 98.9%.

For the compound `Cn1cc(-c2ccc(F)c(C(F)(F)F)c2)nc1C1CCN(c2ncnc3[nH]ncc23)CC1`, the growth in the test on NCI-H23 lung was 72.3%; in the test with NCI-H226 lung, 55.3%; with NCI-H322M lung it was 75.3%; in the test on HOP-62 NSCLC it was 52.1%; with NCI-H460 lung, 76.9%; with HOP-92 NSCLC, 65.3%. For the same compound, the growth with NCI-H522 lung is 47.8%; in the test with 786-0 renal, 69.1%; in the test with COLO 205 colon, 84.4%; in the test with DU-145 prostate, 77.3%; in the test with K-562 leukemia it was 77.8%; in the test with MALME-3M melanoma, 76.5%. Moreover, the growth was 72.5% in the test on MDA-MB-231 breast; 56.7% with RXF 393 renal; 44.7% in the test on SF-268 CNS; 70.8% in the test with SF-295 CNS; 51.5% in the test with SF-539 CNS; 74.3% in the test with UACC-257 melanoma. Besides, the growth with M14 melanoma is 83.4%.

In the case of `Nc1nc(N)c2cc(CNc3ccc(C(=O)NC(CC(=O)O)C(=O)O)cc3)ccc2n1` (configuration not stated), the growth is 17.7% in the test on NCI-H23 lung; 23.2% with NCI-H226 lung; 66.7% with NCI-H322M lung; 19.7% with HOP-62 NSCLC; 11.5% in the test on NCI-H460 lung; 48.5% in the test with HOP-92 NSCLC. The growth is 34.3% in the test with NCI-H522 lung; -32.8% (active) with A549/ATCC NSCLC; 15.8% in the test with 786-0 renal; 51.9% in the test on COLO 205 colon; 26.7% with DU-145 prostate; 81.3% in the test on MALME-3M melanoma. For the same compound, the growth in the test with MDA-MB-231 breast is 95.8%; in the test with SF-268 CNS it was 29.7%; in the test on SF-295 CNS it was 28.5%; with SF-539 CNS, 15.6%; in the test with M14 melanoma, 16.7%.

For the compound `COc1cc2ncnc(Nc3ccc(F)c(Cl)c3)c2cc1NC(=O)/C=C/CN1CCCCC1`, the growth was -54.1% (active) with NCI-H23 lung; -83.4% (active) in the test on NCI-H226 lung; -1.5% (active) in the test on NCI-H322M lung; -51.9% (active) with HOP-62 NSCLC; -69.9% (active) in the test with NCI-H460 lung; -83.6% (active) in the test on HOP-92 NSCLC. Besides, the growth was -56.9% (active) in the test with NCI-H522 lung; -81.7% (active) in the test on 786-0 renal; -76.6% (active) with COLO 205 colon; -42.7% (active) with DU-145 prostate; -28.5% (active) in the test with K-562 leukemia; -80.7% (active) in the test with MALME-3M melanoma. Moreover, the growth in the test with MDA-MB-231 breast was -68.7% (active); in the test on RXF 393 renal, -92.1% (active); in the test on SF-268 CNS it was -74.5% (active); with SF-295 CNS it was -55% (active); in the test with SF-539 CNS, -89.9% (active); in the test on UACC-257 melanoma, -77% (active). Besides, the growth in the test with M14 melanoma was -72% (active).
